Bioassay records as filed in PubChem.
Pol beta inh – blocks human DNA polymerase beta activity | Pol beta primer extension/strand displacement, fluorescence kinetic | Potency, µM (doses to about 114 µM), without a hit: at the top dose activity change, negative = inhibition, usual class: inhibitors | actives 1.3% (n = 340,000); note: potency is the fitted concentration of half-maximal effect; % is set by controls: 0 for no effect and ±100 for the full control effect
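Kinetic readout of DNA synthesis with strand displacement by Pol beta. Compound and 10 nM enzyme sit 15 min at room temperature; 50 nM substrate starts the reaction, read immediately and at 10 min.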
Pol iota inh – inhibitors of human DNA polymerase iota | Q9UNA4 | Pol iota fluorescent replication assay, 10 min | Potency, µM (titrated, usually from 115 µM), for inactives: at the top dose activity, negative = inhibition, usual class: inhibitors | actives 1% (n = 390,000) | AID 588590; note: potency is the fitted concentration of half-maximal effect
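Pol iota at 10 nM preincubated 15 min with compounds at room temperature; reaction started with fluorescent substrate, 50 nM final. Fluorescence read kinetically at 0 and 10 min; buffer-only wells as negative control.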
Pol eta inh-1 – DNA polymerase eta (human) inhibition. actives 1.2% (n = 390,000). AID 588591. Potency, µM (highest dose often 114 µM), for the others: top-dose activity change, negative = inhibition, actives largely listed as inhibitors. recombinant Pol eta, fluorescent DNA replication assay; note: potency is the fitted concentration of half-maximal effect; % is set by controls: 0 for no effect and ±100 for the full control effect
Target sequence (Q9Y253 whole entry, looked up): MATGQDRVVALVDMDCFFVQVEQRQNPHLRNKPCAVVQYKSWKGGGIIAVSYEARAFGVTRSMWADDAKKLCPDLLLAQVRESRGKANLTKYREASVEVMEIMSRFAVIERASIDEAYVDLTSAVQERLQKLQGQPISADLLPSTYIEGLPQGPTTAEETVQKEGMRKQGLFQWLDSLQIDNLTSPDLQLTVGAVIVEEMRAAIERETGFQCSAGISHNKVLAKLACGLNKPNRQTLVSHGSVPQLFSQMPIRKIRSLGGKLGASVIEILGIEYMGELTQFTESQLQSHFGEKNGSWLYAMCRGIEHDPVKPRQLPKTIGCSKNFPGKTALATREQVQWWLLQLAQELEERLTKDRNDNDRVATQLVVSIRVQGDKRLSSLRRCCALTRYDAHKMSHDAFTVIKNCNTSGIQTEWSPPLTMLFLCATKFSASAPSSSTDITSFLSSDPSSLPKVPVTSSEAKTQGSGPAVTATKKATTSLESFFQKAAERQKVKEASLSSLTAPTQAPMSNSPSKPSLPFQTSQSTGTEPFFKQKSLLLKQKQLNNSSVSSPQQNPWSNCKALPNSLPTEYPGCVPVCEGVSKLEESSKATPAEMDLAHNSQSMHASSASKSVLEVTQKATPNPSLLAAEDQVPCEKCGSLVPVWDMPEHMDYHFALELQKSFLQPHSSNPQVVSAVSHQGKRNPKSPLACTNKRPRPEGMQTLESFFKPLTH
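Pol eta at 10 nM preincubated with compounds 15 min at room temperature; reaction started with fluorescent substrate (50 nM final) and read kinetically at 0 and 10 min.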
FEN1 inhibitor – inhibitors of human flap endonuclease 1; P39748; Recombinant FEN1 flap cleavage, fluorescence, 15 min; Potency, µM (titrated, usually from 114 µM), without a hit: top-dose activity change, negative = inhibition, usual class: inhibitors; actives 0.35% (n = 390,000); note: potency is the fitted concentration of half-maximal effect; % is set by controls: 0 for no effect and ±100 for the full control effect; nearly all actives have a fitted effect of over 65% in size
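Compounds are tested as a concentration series against 10 nM FEN1; after a 15 min room-temperature preincubation, 50 nM substrate starts cleavage, with plate reads at 0 and 15 min. Normalized responses are fitted by a Hill equation.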
Pol kappa inh-1 – blocks human DNA polymerase kappa activity; Potency, µM (series often up to 107 µM), for the others: top-dose activity, negative = inhibition, usual class: inhibitors; purified Pol kappa, fluorescent DNA synthesis assay, 10 min; actives 0.53% (n = 400,000); note: potency is the fitted concentration of half-maximal effect; % is set by controls: 0 for no effect and ±100 for the full control effect
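Readout: fluorescence, taken kinetically at 0 and 10 min. Conditions: 10 nM Pol kappa, 15 min RT compound preincubation, 50 nM substrate final. Controls: enzyme-free buffer wells.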
PI5P4Ka inh – inhibitors of human PI5P4K alpha; P48426; PI5P4Kalpha enzyme, ADP-Glo luminescence, 60 min; active compounds read low; max response, %; actives 1.2% (n = 330,000); AID 652105; active = max response of -50% or lower; inconclusive = between -30% and -50%; inactive = -30% or higher; note: value at the top dose of about 77 µM; % is set by controls: 0 for no effect and ±100 for the full control effect
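Single end-point luminescence (ADP-Glo) quantified ADP from PI5P4Kalpha turnover; ATP 5 microM final, 1 h at RT, 0.1% CHAPS and 0.28 mM EGTA in HEPES pH 7.4.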
GALK inh confirm – galactokinase (human) inhibition, confirmation; AID 2015; Potency, µM (titrated, usually from 115 µM), without a hit: top-dose activity, negative = inhibition, hits mostly inhibitors; actives 70% (n = 150); purified GALK, Kinase-Glo ATP depletion luminescence; shares compounds with Pol eta inh-1
Redox cycling – redox cycling activity in phenol red-HRP assay; shares compounds with Pol eta inh-1; Phenol red-HRP H2O2 redox cycling, absorbance 600 nm; Potency, µM (doses to about 115 µM), inactives show at the highest dose activity change, negative = H2O2 signal, usual class: inhibitors; actives 40% (n = 150)
HEK293 viability – counter-screen for GALK inhibitors: HEK293 cell cytotoxicity; shares compounds with Pol eta inh-1; HEK-293 viability, ATP luminescence (CellTiter-Glo), 24/48 h; actives 10% (n = 170); Potency, µM (doses to about 46.1 µM), inactives show top-dose activity change, negative = cytotoxicity, most hits filed as inhibitors; note: potency is the fitted concentration of half-maximal effect; % is set by controls: 0 for no effect and ±100 for the full control effect
Pol kappa inh-2 – confirmation of human DNA polymerase kappa inhibitors; actives 76% (n = 920); shares compounds with Pol eta inh-1; purified Pol-kappa, fluorescent strand-displacement substrate; Potency, µM, hits mostly inhibitors; note: potency is the fitted concentration of half-maximal effect
Pol eta inh-2 – confirmation of human DNA polymerase eta inhibitors; shares compounds with Pol eta inh-1; Pol eta primer extension, TAMRA/BHQ fluorescence, 10 min; Potency, µM, hits mostly inhibitors; actives 64% (n = 2,600); note: potency is the fitted concentration of half-maximal effect
Starred values were filed as active, the others as inactive; u = inconclusive; x = no result shown; [ ] = remark or other dose. Only some compounds are listed: those with a hit (about 2.8% of all), similar ones and a draw of the others. Unless noted, calls come from the whole dose curve; as a rule, active = well fitted curve in the direction sought with a large enough effect; inconclusive = small, poorly fitted or top-dose-only effect, or another doubt; inactive = no such curve, though single readings can be large; an effect the other way counts as inactive or inconclusive.

SMILES	Pol beta inh	Pol iota inh	Pol eta inh-1	FEN1 inhibitor	Pol kappa inh-1	PI5P4Ka inh	Pol eta inh-2	others
COc1cccc(CNC(=O)c2ccc3nc(-c4ccc(F)cc4)c(-c4ccc(F)cc4)nc3c2)c1	8%	-7%	u	2%	-12%[60.1 µM]	x	x
COc1ccc(C2NC(=O)C(C#N)=C(S)N2c2ccc(C)cc2)cc1OC (stereo unspecified)	1%	u	23%	-11%	-6%	-6	x
CC(C)N1CC(COc2ccc(Cl)cc2Cl)OC1=O (stereo unspecified)	39%	11%	1%	-14%	-6%	2	x
COc1ccc(NC(=O)c2cc3ccccc3o2)c(OC)c1	1%	-13%	-4%	6%	-2%[60.1 µM]	x	x
Cc1cc(NS(=O)(=O)c2ccc(NC(=O)c3cc4c(=O)n5ccccc5nc4s3)cc2)nc(C)n1	u	50µM*	20µM*	-26%	89µM*	u	60*
Cc1ccc(CNC(=O)c2cc3cc(C)ccc3n2C)cc1	24%	26%	-17%	-6%	-8%	x	x
CC(C)c1cccc(C(C)C)c1NC(=O)CNCc1ccccc1F	-12%	-4%	-16%	6%	3%	-2	x
CC(=O)c1cccc(NC(=O)CN2C(=O)C(=O)N(Cc3ccco3)C2=O)c1	x	50µM*	14µM*	-21%	u	-26	u
CCOc1cc2c(C#N)c(N3CCOCC3)nc(N)c2c(N)n1	82%	-4%	-2%	-14%	-5%	-7	x
C/C=C/C=C\C(=O)Nc1cccc(C2=NOC3(C2)C[C@@H](C(N)=O)N(C(=O)c2cc([N+](=O)[O-])cc([N+](=O)[O-])c2)C3)c1 (stereo partly specified)	-8%	u	-6%	-8%	6%	-24	x
N#Cc1ccc(CN2CCC3(CC2)CCN(C(=O)c2ccncc2)CC3)cc1	x	x	x	x	1%[60.1 µM]	x	x
O=C(CCCCCCCC(=O)c1ccccc1)c1ccccc1	27%	u	-14%	-17%	-5%	4	x
CC1=CC2(O)OCCN(CCO)C2=CC1=O (stereo unspecified)	25µM*	u	u	-8%	u	x	u
Cc1nn(-c2ccccc2)c(Cl)c1CN(C(=O)CCl)c1cccc2ccccc12	-1%	0%	u	-18%	-8%	0	x
COc1ccc(Cn2c(/C=C/c3ccccc3)nc3ccccc32)cc1	29%	-11%	-1%	-14%	-12%	x	x
Cc1c(O)c2c(c(C(=O)/C=C/c3ccccc3)c1O)OC(C)(C)C=C2	x	-24%	x	-26%	-20%	x	x
COCOc1ccc(-c2cc(=O)c3c(OCOC)cc(OCOC)cc3o2)cc1	x	28%	-24%	14%	6%	0	x
O=C1c2ccccc2C(=O)N1Cc1ccco1	7%	22%	-3%	-9%	-7%	0	x
Cc1ccc(-c2c3c(=O)n(C)c(=O)n(C)c3c3c(C)nc4ccccc4n23)cc1	31%	-18%	3%	-8%	-12%	x	x
O=C(CCl)N1N=C(c2ccco2)CC1c1ccco1 (stereo unspecified)	25µM*	3.2µM*	10µM*	u	22µM*	-70*	60*
O=C(O)CNc1ccccc1C(=O)O	-80%	u	20µM*	8%	-66%	8	60*
Cc1ccc(S(=O)(=O)c2nnn3c2nc(N2CCN(c4ccccc4F)CC2)c2ccccc23)cc1C	12%	-16%	3%	1%	-3%	x	x
CC(Cc1c[nH]c2ccccc12)C(=O)NCc1ccco1 (stereo unspecified)	32µM*	u	20µM*	-11%	u	0	30*	Pol kappa inh-2=42*
Cc1ccc(C)c(NC(=O)Cn2cnc3c(oc4ccccc43)c2=O)c1	35%	29%	u	-3%	-3%	6	x	Pol kappa inh-2=67*
Cc1csc(=O)n1CCC(=O)OCC(=O)Nc1ncc(Cl)cc1Cl	x	u	22µM*	14%	u	-22	u	Pol kappa inh-2=21*
SMILES	Pol beta inh	Pol iota inh	Pol eta inh-1	FEN1 inhibitor	Pol kappa inh-1	PI5P4Ka inh	Pol eta inh-2	others
O=C1/C(=C\c2ccccn2)SC(=S)N1c1ccc(S(=O)(=O)Nc2nccs2)cc1	u	u	18µM*	u	u	-71*	85*
CN(C)S(=O)(=O)c1cccc(NC(=S)NC(=O)c2ccco2)c1	x	73%	-23%	10%	-8%	2	x
Cc1onc(-c2ccccc2Cl)c1C(=O)NCc1ccco1	28µM*	u	45µM*	-7%	u	x	u
C=CCCCCCCCCCCCC(O)CC(O)COC(C)=O (stereo unspecified) (tested in a mixture with another compound)	x	x	x	x	-14%[60.1 µM]	x	x
COc1ccc(OC)c(CCNC(=O)c2ccc3c(=O)[nH]c4c(C(=O)NC(C)C)sc(=S)n4c3c2)c1	8%	-13%	16µM*	-24%	-16%	-6	43*
CCCCn1c(C)cc2c(c1=O)C1O[C@](c3ccsc3)(Cc3cc(OC)c(OC)cc31)O2	3%[22.9 µM]	x	x	x	x	x	x
O=C(C1Cc2ccccc2CN1C(=O)c1ccccc1)N1CCN(c2ccccc2)CC1 (stereo unspecified)	32µM*	u	79µM*	1%	u	-24	76*	Pol kappa inh-2=u
C[C@@H]1CN([C@H](C)CO)S(=O)(=O)c2ccc(Br)cc2O[C@H]1CN(C)C(=O)Nc1ccccc1	x	x	-19%	x	x	-2	x
